Source: paper PMC6212790, “How bacterial xenogeneic silencer rok distinguishes foreign from self DNA in its resident genome”
In all, about 33,000 sequences were measured (“e-score”: median about -0.038, highest 2% from about 0.33 on). The sample holds the highest values, similar sequences and a random draw of the others, so the mix is not that of the screen.

molecular target: T1, GST-Rok-C97-191 (Bacillus subtilis subsp. subtilis str. …, UniProt O34857 97-191); experiment: protein binding microarray; Rok is a gene silencer of Bacillus subtilis; high values mean tight binding; details: protein: recombinant; tags: GST (pTH5325, pDEST15-Magic modified); dsDNA, one strand shown
T1 sequence: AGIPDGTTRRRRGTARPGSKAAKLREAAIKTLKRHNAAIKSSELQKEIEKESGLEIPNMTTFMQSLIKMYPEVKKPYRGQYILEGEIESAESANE
How it was run: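 Every oligonucleotide joins a 25-mer constant primer to a 35-mer variable part drawn from a de Bruijn sequence of order 10, so each non-palindromic 8-mer appears at least 32 times and each palindromic 8-mer 16 times. The preference for every 8-mer is reported as a unitless, rank-based enrichment score (E-score). This score spans 0.5 for the most favored 8-mer to −0.5 for the most disfavored.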

Row | Sequence | binding signal
1 | GACTCGTA | -0.148 E-score
2 | GATATTTA | 0.328 E-score
3 | CACAGTAG | 0.0897 E-score
4 | ATGCTACC | 0.00967 E-score
5 | AAACAGCC | -0.174 E-score
6 | CCCTTGAC | -0.132 E-score
7 | TACTGCTA | 0.334 E-score
8 | AGCTACAC | 0.169 E-score
9 | TCTACTCA | 0.188 E-score
10 | ATGTAGTG | 0.163 E-score
11 | AATAGTCA | 0.186 E-score
12 | TACATACA | 0.253 E-score
13 | CCCACTAG | 0.0169 E-score
14 | GACAACAA | -0.114 E-score
15 | AAGGTAGA | 0.246 E-score
16 | CTTATTTC | 0.221 E-score
17 | ATTATCTC | 0.0108 E-score
18 | CAATAAAA | 0.239 E-score
19 | ACTCACTG | 0.00942 E-score
20 | GGAAACTA | 0.354 E-score
21 | AACTAGAT | 0.388 E-score
22 | AAAAGATA | 0.137 E-score
23 | AATACTCG | 0.0344 E-score
24 | ATTTTCCC | -0.00582 E-score
25 | ACTAGTTA | 0.448 E-score

Row | Sequence | binding signal
26 | CTACATAA | 0.203 E-score
27 | GAATCTCC | 0.0847 E-score
28 | ACAACTAC | 0.348 E-score
29 | TCATTCCA | -0.0328 E-score
30 | GGTATAAA | 0.352 E-score
31 | CGTAGTAG | 0.223 E-score
32 | AATGTATG | 0.309 E-score
33 | AATGTAAC | 0.166 E-score
34 | ACGGTAGA | 0.318 E-score
35 | GACTAGAA | 0.206 E-score
36 | GGGCATAC | -0.0596 E-score
37 | GCGACCCA | 0.134 E-score
38 | CTATATGA | 0.0756 E-score
39 | AAAGTAGC | 0.261 E-score
40 | AAATTACG | 0.273 E-score
41 | AGCCCGCT | -0.168 E-score
42 | CCGTACTA | 0.201 E-score
43 | ATATTATG | 0.0424 E-score
44 | CTATAATA | 0.34 E-score
45 | TCCACTCA | -0.127 E-score
46 | ATATATTA | 0.447 E-score
47 | ATAATTCG | 0.213 E-score
48 | CTATTCTA | 0.287 E-score
49 | GCGGTTCC | -0.143 E-score
50 | GGTAGAAA | 0.465 E-score

Row | Sequence | binding signal
51 | GATAGAAC | 0.289 E-score
52 | ACCAGACG | -0.153 E-score
53 | AACTAACT | 0.352 E-score
54 | ACGTCGAT | 0.108 E-score
55 | CGCTACTA | 0.326 E-score
56 | GACAGCGA | -0.193 E-score
57 | ACAACGAG | -0.0859 E-score
58 | TCATCTAA | -0.0045 E-score
59 | TAGTCAAA | 0.158 E-score
60 | ATAAAGGC | 0.052 E-score
61 | AAGGTAGT | 0.33 E-score
62 | ACCTATGC | -0.0256 E-score
63 | ACAATGGA | -0.0232 E-score
64 | TACTTGCA | 0.167 E-score
65 | CATGTCCG | 0.0905 E-score
66 | GAATGTAA | 0.173 E-score
67 | ACGTTCAC | 0.0772 E-score
68 | AGAATTTC | 0.255 E-score
69 | TAGTTATA | 0.39 E-score
70 | AAAGTTCG | 0.0847 E-score
71 | GAACTAGC | 0.205 E-score
72 | AATCTACC | 0.447 E-score
73 | CATATTTA | 0.282 E-score
74 | CTACAGTA | 0.235 E-score
75 | TAAGTACA | 0.35 E-score

Row | Sequence | binding signal
76 | AACGAGAG | -0.0985 E-score
77 | CACTTGTA | 0.238 E-score
78 | ATCTACCA | 0.469 E-score
79 | AACAAATA | 0.24 E-score
80 | ACGGGAAA | 0.132 E-score
81 | AAACTAAA | 0.296 E-score
82 | GCTAACCA | -0.102 E-score
83 | TATGCCCA | -0.134 E-score
84 | CTAGTTGC | 0.23 E-score
85 | CAGTCTAA | -0.037 E-score
86 | CATATACA | 0.22 E-score
87 | ACGCGGAA | -0.0676 E-score
88 | ATTGGTAG | 0.38 E-score
89 | CTATTATC | 0.211 E-score
90 | TAGTAGAA | 0.433 E-score
91 | CTCAATAA | 0.215 E-score
92 | CGAGCAAG | -0.0658 E-score
93 | CGACAACC | -0.054 E-score
94 | TAAATATA | 0.378 E-score
95 | TCAGGAGA | -0.166 E-score
96 | GCTCGACA | -0.145 E-score
97 | CGAACTAA | 0.135 E-score
98 | TGTACAAA | 0.355 E-score
99 | CATATGAA | -0.0194 E-score
100 | GGAATCTA | 0.339 E-score

Row | Sequence | binding signal
101 | ATAAGATA | 0.372 E-score
102 | AGTTTCTC | 0.244 E-score
103 | CTATTTTA | 0.302 E-score
104 | TCGCCCAA | -0.12 E-score
105 | AATTACAG | 0.249 E-score
106 | TACCCTCA | -0.129 E-score
107 | GGCTATCA | -0.0497 E-score
108 | CGGTAGAC | -0.0972 E-score
109 | GAGCCTAC | -0.193 E-score
110 | AGACGTGC | -0.045 E-score
111 | GTATATAC | 0.43 E-score
112 | AGGAGGGA | -0.173 E-score
113 | AGTCGATC | -0.00304 E-score
114 | AAATACCG | 0.37 E-score
115 | AGTGGAAT | -0.0459 E-score
116 | CTGACATA | -0.188 E-score
117 | CACTAGTG | -0.0787 E-score
118 | TGTAGAAA | 0.35 E-score
119 | CGTAGAAC | 0.207 E-score
120 | AAATAGAA | 0.36 E-score
121 | TAAGCATA | 0.00925 E-score
122 | AAGTTCCA | -0.0431 E-score
123 | AATTTAAT | 0.321 E-score
124 | CTTAATAC | 0.0879 E-score
125 | CAGATACA | 0.146 E-score

Row | Sequence | binding signal
126 | CAGTACTA | 0.264 E-score
127 | CCTGGTTA | 0.0123 E-score
128 | GAGTCTTA | -0.0226 E-score
129 | AGCTACCG | 0.228 E-score
130 | CTTCTAGC | 0.138 E-score
131 | AATTATAT | 0.398 E-score
132 | AGTTAAAT | 0.335 E-score
133 | AGAGTAGA | 0.143 E-score
134 | GATATAGA | 0.244 E-score
135 | AGGACCGG | -0.171 E-score
136 | ACGCATTA | 0.134 E-score
137 | AAGTGTCG | 0.0859 E-score
138 | ATTTAGTA | 0.4 E-score
139 | AGCTAATC | 0.102 E-score
140 | ACGTACTC | 0.0226 E-score
141 | AATATGTA | 0.375 E-score
142 | GCGCTCTA | 0.0916 E-score
143 | GACTCATA | -0.063 E-score
144 | AAGTCTAG | 0.0844 E-score
145 | ACTAAACT | 0.244 E-score
146 | AGCAATGA | -0.189 E-score
147 | CGTAACTA | 0.314 E-score
148 | GCTGATTA | 0.0269 E-score
149 | CCTTCTGC | -0.174 E-score
150 | GATTTCTA | 0.357 E-score

Row | Sequence | binding signal
151 | CAAATACC | 0.114 E-score
152 | TACCTAAA | 0.369 E-score
153 | CAACAAGA | -0.163 E-score
154 | AATATTAA | 0.285 E-score
155 | TAATATAA | 0.309 E-score
156 | GTATATAA | 0.285 E-score
157 | GAAAACTC | -0.0271 E-score
158 | CGCCTACG | -0.0439 E-score
159 | CTAGTCGA | 0.131 E-score
160 | CTCTTTCC | -0.0674 E-score
161 | TAAGTGCA | 0.0583 E-score
162 | GTCCTAGA | -0.199 E-score
163 | GAAATGTA | 0.329 E-score
164 | GGTATTTA | 0.342 E-score
165 | ACTATATA | 0.437 E-score
166 | GCTAGGTA | 0.145 E-score
167 | AAATTACA | 0.325 E-score
168 | AATCTAGC | 0.234 E-score
169 | GGGAAATA | 0.229 E-score
170 | ATGTATTA | 0.301 E-score
171 | AGCTGAAC | -0.0772 E-score
172 | GCTACATA | 0.315 E-score
